Read-out in assay [1]: Phosphatase and tensin (PTEN), PTEN (gene 5728)
Nature of the assay: LTEA_HepaRG_PTEN: Life Technologies and Expression Analysis (LTEA) Assay for Phosphatase and tensin (PTEN) using HepaRG (AID 2283523). The following applies: mRNA level, 48 h; actives raise or lower the signal. The essentials:
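HepaRG, 48 h exposure, 8-pt half-log series from 100 uM top, 0.5% DMSO vehicle, duplicates. Readout: Fluidigm qRT-PCR of PTEN transcript; housekeeping normalization (ACTB, GAPDH, POLR2A). Gain or loss fitted relative to DMSO baseline.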

Read-out in assay [2]: solute carrier (SLC22A1), SLC22A1 (gene 6580)
In words: LTEA_HepaRG_SLC22A1: Life Technologies and Expression Analysis (LTEA) Assay for solute carrier (SLC22A1) using HepaRG (AID 2283524). Particulars: mRNA level, 48 h; actives raise or lower the signal. Put shortly: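 qRT-PCR readout (TaqMan, Fluidigm arrays) of SLC22A1 transcript, normalized to three housekeeping genes; bidirectional curve fit relative to 0.5% DMSO vehicle. Differentiated human HepaRG cells, 48 h chemical exposure, top concentration 100 uM, half-log steps, eight points.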

Read-out in assay [3]: Nuclear factor erythroid 2-related factor 2 (Homo sapiens) (UniProt Q16236)
Nature of the assay: LTEA_HepaRG_NFE2L2: Life Technologies and Expression Analysis (LTEA) Assay for Nuclear factor erythroid 2-related factor 2 (NFE2L2) Transcription Factor using HepaRG (AID 2283527).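 Note: TaqMan qRT-PCR transcript level normalised to ACTB GAPDH and POLR2A housekeeping genes.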 The following applies: mRNA level, 48 h; actives raise or lower the signal. Put shortly: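 HepaRG, 48 h dosing, 8-pt half-log series from 100 uM in 0.5% DMSO, duplicates. Read-out: NFE2L2 mRNA by qRT-PCR (ACTB/GAPDH/POLR2A normalization). Bidirectional curve fit vs DMSO baseline.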

Read-out in assay [4]: succinate dehydrogenase complex iron sulfur subunit B (SDHB), SDHB (gene 6390)
Nature of the assay: LTEA_HepaRG_SDHB: Life Technologies and Expression Analysis (LTEA) Assay for succinate dehydrogenase complex iron sulfur subunit B (SDHB) using HepaRG (AID 2283528). Particulars: mRNA level, 48 h; actives raise or lower the signal. The essentials:
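Readout is SDHB transcript level by qRT-PCR, normalised to three housekeeping genes and fitted bidirectionally against 0.5% DMSO vehicle. Human HepaRG cells were treated for 48 h at up to 100 uM.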

Read-out in assay [5]: Signal transducer and activator of transcription 3 (Homo sapiens) (UniProt P40763)
In words: LTEA_HepaRG_STAT3: Life Technologies and Expression Analysis (LTEA) Assay for Signal transducer and activator of transcription (STAT3) using HepaRG (AID 2283529). The following applies: mRNA level, 48 h; actives raise or lower the signal. The essentials:
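HepaRG, 48 h exposure, 8-pt half-log series (top 100 uM), 0.5% DMSO vehicle, duplicates. Readout: STAT3 transcript by Fluidigm qRT-PCR, housekeeping-normalized; bidirectional fit vs DMSO baseline.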

Read-out in assay [6]: solute carrier (SLCO1B1), SLCO1B1 (gene 10599)
In words: LTEA_HepaRG_SLCO1B1: Life Technologies and Expression Analysis (LTEA) Assay for solute carrier (SLCO1B1) using HepaRG (AID 2283530). The following applies: mRNA level, 48 h; actives raise or lower the signal. The essentials: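 Differentiated human HepaRG cells, plated 48 h, switched to serum-free induction medium and exposed in duplicate for 48 h to 8 half-log concentrations (top 100 uM) in 0.5% DMSO. SLCO1B1 mRNA by TaqMan qRT-PCR, normalized to ACTB/GAPDH/POLR2A.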

Read-out in assay [7]: sulfotransferase 2A1 (SULT2A1), SULT2A1 (gene 6822)
Nature of the assay: LTEA_HepaRG_SULT2A1: Life Technologies and Expression Analysis (LTEA) Assay for sulfotransferase 2A1 (SULT2A1) using HepaRG (AID 2283531). Particulars: mRNA level, 48 h; actives raise or lower the signal. Put shortly:
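Differentiated human HepaRG cells in serum-free induction medium were exposed for 48 h to eight half-log concentrations (top 100 uM, 0.5% DMSO). SULT2A1 mRNA was measured by qRT-PCR, normalized to ACTB, GAPDH and POLR2A, and fitted bidirectionally against DMSO.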

Read-out in assay [8]: Transforming Growth Factor (TGFA), TGFA (gene 7039)
In words: LTEA_HepaRG_TGFA: Life Technologies and Expression Analysis (LTEA) Assay for Transforming Growth Factor (TGFA) using HepaRG (AID 2283532). Particulars: mRNA level, 48 h; actives raise or lower the signal. Put shortly: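 qRT-PCR read-out of TGFA transcript, normalized to three housekeeping genes, fitted bidirectionally against 0.5% DMSO baseline. Human HepaRG cultures received chemicals for 48 h at eight half-log concentrations, top 100 uM.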

Read-out in assay [9]: Transforming Growth Factor (TGFB1), TGFB1 (gene 7040)
In words: LTEA_HepaRG_TGFB1: Life Technologies and Expression Analysis (LTEA) Assay for Transforming Growth Factor (TGFB1) Transporter using HepaRG (AID 2283533). Particulars: mRNA level, 48 h; actives raise or lower the signal. The essentials:
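Differentiated human HepaRG cells in serum-free induction medium were exposed in duplicate for 48 h to eight concentrations (top 100 uM, half-log steps, 0.5% DMSO). TGFB1 mRNA was quantified by qRT-PCR, normalized to ACTB, GAPDH, POLR2A, and fitted bidirectionally against DMSO.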

Read-out in another assay: TIMP1, TIMP1 (gene 7076)
In words: LTEA_HepaRG_TIMP1: Life Technologies and Expression Analysis (LTEA) Assay for TIMP1 using HepaRG (AID 2283534). The following applies: mRNA level, 48 h; actives raise or lower the signal. Put shortly: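 Differentiated human HepaRG cells in serum-free induction medium were exposed 48 h to chemicals (8 half-log concentrations, top 100 uM, 0.5% DMSO). TIMP1 mRNA was quantified by TaqMan qRT-PCR, normalized to ACTB/GAPDH/POLR2A; bidirectional fit versus DMSO.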

Read-out in assay [10]: Tumor necrosis factor receptor 1 (TNFRSF1A), TNFRSF1A (gene 7132)
In words: LTEA_HepaRG_TNFRSF1A: Life Technologies and Expression Analysis (LTEA) Assay for Tumor necrosis factor receptor 1 (TNFRSF1A) using HepaRG (AID 2283535). Particulars: mRNA level, 48 h; actives raise or lower the signal. Put shortly: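 Differentiated human HepaRG cells were exposed in duplicate for 48 h in serum-free induction medium to eight concentrations (top 100 uM, half-log steps, 0.5% DMSO). TNFRSF1A mRNA was quantified by qRT-PCR, normalized to ACTB, GAPDH and POLR2A, then fitted bidirectionally against DMSO.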

Read-out in assay [11]: Cellular tumor antigen p53 (Homo sapiens) (UniProt P04637)
In words: LTEA_HepaRG_TP53: Life Technologies and Expression Analysis (LTEA) Assay for Tumor Protein P53 (TP53) using HepaRG (AID 2283537). Particulars: mRNA level, 48 h; actives raise or lower the signal. The essentials: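 Read-out is TP53 transcript level by microfluidic qRT-PCR, normalised to three housekeeping genes and fitted bidirectionally against DMSO. Human HepaRG cells received compounds for 48 h, highest concentration 100 uM.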

Read-out in assay [12]: UDP glucuronosyltransferase (UGT1A1), UGT1A1 (gene 54658)
Nature of the assay: LTEA_HepaRG_UGT1A1: Life Technologies and Expression Analysis (LTEA) Assay for UDP glucuronosyltransferase (UGT1A1) using HepaRG (AID 2283538). The following applies: mRNA level, 48 h; actives raise or lower the signal. Put shortly: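 Cells are plated, cultured 48 h, switched to serum-free induction medium, then dosed 48 h at eight concentrations (max 100 uM, 0.5% DMSO). RNA is isolated and UGT1A1 expression measured by qRT-PCR; changes versus DMSO are fitted in both directions.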

Read-out in assay [13]: UDP glucuronosyltransferase (UGT1A6), UGT1A6 (gene 54578)
In words: LTEA_HepaRG_UGT1A6: Life Technologies and Expression Analysis (LTEA) Assay for UDP glucuronosyltransferase (UGT1A6) using HepaRG (AID 2283539). Particulars: mRNA level, 48 h; actives raise or lower the signal. The essentials: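 Human HepaRG cells were dosed for 48 h in serum-free induction medium with 0.5% DMSO vehicle, eight-point half-log series from 100 uM, in duplicate. UGT1A6 mRNA was measured by qRT-PCR, normalized to ACTB, GAPDH, POLR2A, and fitted bidirectionally against DMSO.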

Read-out in assay [14]: X-box binding protein 1 (XBP1), XBP1 (gene 7494)
In words: LTEA_HepaRG_XBP1: Life Technologies and Expression Analysis (LTEA) Assay for X-box binding protein 1 (XBP1) using HepaRG (AID 2283540). The following applies: mRNA level, 48 h; actives raise or lower the signal. Put shortly: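 Differentiated human HepaRG cells in serum-free induction medium were exposed in duplicate for 48 h to eight half-log concentrations up to 100 uM in 0.5% DMSO. XBP1 mRNA was quantified by qRT-PCR, normalised to ACTB, GAPDH and POLR2A, with bidirectional fitting against DMSO.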

A short description of assay [15]: LTEA_HepaRG_LDH_cytotoxicity: Cytotoxicity Assessment in the Life Technologies and Expression Analysis (LTEA) Assay (AID 2283563; active = hit-call score of the fitted dose curve at least 0.9, where 1 is the maximum). The essentials: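 Differentiated human HepaRG cells, plated 48 h beforehand, were switched to serum-free induction medium and exposed for 48 h to eight half-log concentrations (top 100 uM) in 0.5% DMSO. LDH was measured in spent medium; activity was fitted relative to DMSO vehicle.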

The nature of assay [16]: ATG_XTT_Cytotoxicity: Cytotoxicity Assessment in the Attagene TRANS-FACTORIAL HepG2 Assay (AID 2283584; active = hit-call score of the fitted dose curve at least 0.9, where 1 is the maximum). Put shortly:
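HepG2 human liver cells, transiently transfected with multiple GAL4-UAS reporter units, were dosed and read at 24 h by XTT as cell number. Loss of signal was fitted relative to DMSO negative control baseline.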

Read-out in assay [17]: NAD(P)H dehydrogenase [quinone] 1 (NQO1), NQO1 (gene 1728)
Nature of the assay: LTEA_HepaRG_NQO1: Life Technologies and Expression Analysis (LTEA) Assay for NAD(P)H dehydrogenase [quinone] 1 (NQO1) using HepaRG (AID 2283526). Particulars: mRNA level, 48 h; actives raise or lower the signal. Put shortly: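 Transcript induction or suppression is quantified by qRT-PCR in human HepaRG liver cells dosed for 48 hours. Eight half-log concentrations topping at 100 uM are used, with 0.5% DMSO as vehicle and baseline.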

Inconclusive results are not listed. The source made the active and inactive calls. Rule for the calls, unless noted: active = hit-call score of the fitted dose curve at least 0.9, where 1 is the maximum; inactive = score below 0.9.

Signal transducer and activator of transcription 3 (Homo sapiens), sequence (P40763 whole entry, looked up): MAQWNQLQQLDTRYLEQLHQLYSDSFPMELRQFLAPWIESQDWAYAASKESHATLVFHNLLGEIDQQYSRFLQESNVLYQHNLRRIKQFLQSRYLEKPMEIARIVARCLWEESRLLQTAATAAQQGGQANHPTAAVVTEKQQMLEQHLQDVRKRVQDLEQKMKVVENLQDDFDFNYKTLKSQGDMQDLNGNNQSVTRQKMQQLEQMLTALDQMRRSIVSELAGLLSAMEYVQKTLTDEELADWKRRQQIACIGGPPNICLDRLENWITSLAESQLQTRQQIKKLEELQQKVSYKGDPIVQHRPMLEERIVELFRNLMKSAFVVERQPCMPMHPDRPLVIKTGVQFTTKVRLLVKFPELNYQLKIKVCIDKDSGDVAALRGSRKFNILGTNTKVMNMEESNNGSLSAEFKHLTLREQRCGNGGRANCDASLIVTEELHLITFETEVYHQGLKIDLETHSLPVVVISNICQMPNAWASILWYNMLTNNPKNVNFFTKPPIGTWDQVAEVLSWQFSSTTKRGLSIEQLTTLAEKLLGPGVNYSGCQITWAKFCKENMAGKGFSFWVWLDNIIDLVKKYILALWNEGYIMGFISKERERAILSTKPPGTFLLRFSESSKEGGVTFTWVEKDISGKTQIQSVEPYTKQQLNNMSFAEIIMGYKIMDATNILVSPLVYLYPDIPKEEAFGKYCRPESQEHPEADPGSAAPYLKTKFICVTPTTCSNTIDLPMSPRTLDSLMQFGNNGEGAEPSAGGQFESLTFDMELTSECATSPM
Cellular tumor antigen p53 (Homo sapiens), sequence (P04637 whole entry, looked up): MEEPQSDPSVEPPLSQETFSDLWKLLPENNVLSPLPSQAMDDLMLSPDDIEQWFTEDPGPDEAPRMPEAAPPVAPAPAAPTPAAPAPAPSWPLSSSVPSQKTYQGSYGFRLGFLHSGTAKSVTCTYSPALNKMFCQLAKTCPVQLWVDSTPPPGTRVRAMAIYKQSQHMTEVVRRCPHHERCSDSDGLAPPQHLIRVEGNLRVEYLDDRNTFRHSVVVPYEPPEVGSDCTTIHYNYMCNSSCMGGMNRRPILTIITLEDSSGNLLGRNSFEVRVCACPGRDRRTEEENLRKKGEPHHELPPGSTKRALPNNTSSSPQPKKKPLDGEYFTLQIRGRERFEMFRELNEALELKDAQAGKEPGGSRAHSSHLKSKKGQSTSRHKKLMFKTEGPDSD
Nuclear factor erythroid 2-related factor 2 (Homo sapiens), sequence (Q16236 whole entry, looked up): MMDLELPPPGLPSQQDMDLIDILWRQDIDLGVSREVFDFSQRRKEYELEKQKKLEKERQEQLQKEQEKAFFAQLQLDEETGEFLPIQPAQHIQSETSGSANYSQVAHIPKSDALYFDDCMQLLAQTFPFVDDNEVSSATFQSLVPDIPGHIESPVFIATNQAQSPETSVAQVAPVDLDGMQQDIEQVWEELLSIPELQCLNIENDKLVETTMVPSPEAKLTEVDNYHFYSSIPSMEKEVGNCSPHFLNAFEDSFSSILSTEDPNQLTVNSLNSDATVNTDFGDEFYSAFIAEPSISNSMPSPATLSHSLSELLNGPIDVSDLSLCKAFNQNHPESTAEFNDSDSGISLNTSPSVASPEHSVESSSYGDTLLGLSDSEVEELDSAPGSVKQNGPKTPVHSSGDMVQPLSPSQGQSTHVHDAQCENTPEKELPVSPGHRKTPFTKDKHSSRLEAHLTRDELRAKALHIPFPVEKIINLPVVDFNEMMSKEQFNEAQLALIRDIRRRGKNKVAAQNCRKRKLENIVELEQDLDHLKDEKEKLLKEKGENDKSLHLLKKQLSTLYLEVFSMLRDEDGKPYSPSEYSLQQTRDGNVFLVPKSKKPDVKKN

The AC50 is the concentration giving half of the maximal activity seen. Regarding `CCOC(=O)COc1ccc2c(c1)CC(NCC(O)c1cccc(Cl)c1)CC2` (configuration not stated), the compound was classed as inactive in assay [1], in assay [2], in assay [3], in [4], in assay [5] and in [6]. Moreover, the outcome in assay [7] was “inactive”; in assay [8], “inactive”; in [9], “inactive”; with TIMP1, TIMP1 (gene 7076), “inactive”; in [10], “inactive”; in assay [11], “inactive”. Also, the compound was classed as inactive in assay [12], in [13] and in assay [15]. Also, the AC50 in [14] is 45.8 µM (active).

With `Nc1nc2ncc(CNc3ccc(C(=O)N[C@@H](CCC(=O)O)C(=O)O)cc3)nc2c(=O)[nH]1`, the outcome in assay [1], in assay [2], in [3], in assay [4], in assay [5] and in [6] was inactive. In addition, the outcome in [7] is “inactive”; in assay [8], “inactive”; in assay [9] it was “inactive”; in the assay with TIMP1, TIMP1 (gene 7076), “inactive”; in assay [10], “inactive”; in [11], “inactive”. For the same compound, the compound was classed as inactive in assay [12], in assay [13], in [14], in assay [15] and in assay [16].

`CC/C(=C\C(=N/O)C(N)=O)C(C)[N+](=O)[O-]` (configuration not stated): the compound was classed as inactive in assay [1], in [2], in assay [17], in assay [3], in [4] and in assay [5]. For the same compound, the outcome in assay [6] was “inactive”; in assay [7] it was “inactive”; in [8] it was “inactive”; in assay [9], “inactive”; with TIMP1, TIMP1 (gene 7076) it was “inactive”; in assay [10], “inactive”. Moreover, the outcome in assay [11], in [12], in [13], in assay [15] and in [16] was inactive.

For `COCCOCCOCCOC`, the call in assay [1], in assay [2], in assay [3], in assay [4], in assay [5] and in assay [6] was inactive. The outcome in assay [7] was “inactive”; in assay [8], “inactive”; in [9], “inactive”; with TIMP1, TIMP1 (gene 7076) it was “inactive”; in assay [10], “inactive”; in assay [11] it was “inactive”. The outcome in [12], in assay [13], in assay [14], in assay [15] and in [16] was inactive.

Source of the values: PubChem BioAssay (EPA / NIEHS).
